UCHL1 block – inhibitors of human UCHL1 deubiquitinase; Ubiquitin carboxyl-terminal hydrolase isozyme L1 (Homo sapiens), P09936; inhibition, % at 20 µM; hit rate 0.2% among 47,000; purified UCHL1, Ub-rhodamine cleavage fluorescence; AID 1645859, 2021
USP7 block – inhibitors of human USP7 deubiquitinase. inhibition, % at 20 µM. hit rate 0.3% among 47,000. purified USP7, Ub-rhodamine cleavage fluorescence. Ubiquitin carboxyl-terminal hydrolase 7 (Homo sapiens), Q93009
OTUD3 block – inhibitors of human OTUD3 deubiquitinase | OTU domain-containing protein 3 (Homo sapiens), Q5T2D3 | purified OTUD3, Ub-rhodamine fluorescence, 2 h | inhibition, % at 25 µM | hit rate 0.7% among 47,000
* hit, by the source's call. Rows were chosen to be rich in hits. Some 1.1% of all compounds tested hit in one or more screens of this group. Cut-off read from the data, not from the text of the source: active = inhibition above about 30%; inactive = the rest.

SMILES	UCHL1 block	USP7 block	OTUD3 block
COc1cc(O)cc2c1C(=O)O[C@@H](C)CCCC(=O)CCCCC2	3.4	1.9	13.8
CC(C)NC(=O)[C@H]1CN2CCC1C[C@@H]2Cn1cc(-c2cccc(O)c2)nn1 (some centres not stated)	0.1	0.0	-7.8
O=C(NC1CCCCC1)C(c1ccc(O)cc1)N(CCN1CCOCC1)C(=O)Cc1c[nH]c2ccccc12 (configuration not stated)	-1.7	-7.0	-2.5
C/C=C1/CN2CC[C@]34C(=C(C(=O)OC)[C@H]1C[C@H]23)Nc1c(O)cccc14	-3.9	-1.2	-37.3
Cc1noc(C)c1CC(=O)N1CCN(CC2CCCO2)CC1 (configuration not stated)	2.2	5.6	0.0
N#Cc1ccc(NC(=O)CN2CC=C(c3ccccc3)CC2)cc1Cl	-14.3	-67.4	-47.0
C=C/C(=C/C(=O)C[C@H](C)C[C@@H](C)CC[C@H](O)[C@H](C)C(=O)CC(O)[C@H](C)[C@@H](C)OC(=O)C[C@@H](O)C1=C(C)C(=O)OC1=O)CC (some centres not stated)	91.5*	77.5*	89.5*
CC(C)CN1C[C@H]2C[C@H](C(=O)Nc3cccnc3)[C@@H](C1)O2	-6.0	-1.5	-8.3
CC1Oc2cc3c(-c4c(O)cc(O)c5c(O)c6c(cc45)OC(C)C(C)C6=O)c(O)cc(O)c3c(O)c2C(=O)C1C (configuration not stated)	88.4*	85.4*	83.7*
CN(C)[C@H]1C(=O)C(C(N)=O)=C(O)C2(O)C(=O)C3=C(O)c4c(O)cccc4C(C)(O)C3C(O)C12 (some centres not stated)	42.5*	4.6	-135.6
Cn1nc(-c2ccc(F)cc2)cc1[C@H]1CN2CC[C@H]1C[C@@H]2CO	0.0	0.0	1.2
CC(=O)C1=C(O)[C@@H]2[C@H]3c4c[nH]c5cccc(c45)CC3C(C)(C)N2C1=O (some centres not stated)	-34.2	-46.7	-121.1
COC1=C(C2=C(OC)C(=O)c3cc4c(c(O)c3C2=O)C(=O)OC(C)C4)C(=O)c2c(cc3c(c2O)C(=O)OC(C)C3)C1=O (configuration not stated)	39.6*	-67.1	63.6*
O=C(Nc1nc2ccccc2s1)c1cccn(Cc2cccc(Cl)c2)c1=O	4.1	-1.3	-10.1
COc1c2c(c(O)c3c1C(=O)c1c(cc(O)c(C)c1O)C3=O)-c1c(cc3c(c1O)C(=O)OC3O)CC2 (configuration not stated)	68.5*	55.1*	89.0*

Source: PubChem (Buhrlage Lab, Dana-Farber Cancer Institute and Novartis Institutes for BioMedical Research (Cambridge, Mass))
